About 22,000 (6.9%) of roughly 320,000 compounds were called active. Inconclusive results (about 27%) are left out. The entries come from a sample that favours actives as a whole. Unmarked numbers belong to inactive results. Calls come from the whole dose curve; as a rule, active = well fitted inhibition curve with a large enough effect; inconclusive = small, poorly fitted or top-dose-only effect, or another doubt; inactive = no such curve, though single readings can be large or run the other way.
% is set by controls: 0 for no effect and ±100 for the full control effect; potency is the fitted concentration of half-maximal effect.

This experiment can be described thus: Primary qHTS for delayed death inhibitors of the malarial parasite plastid, 96 hour incubation. Particulars: P. falciparum luciferase reporter growth; series mostly up to 28.7 µM; activity change, negative = inhibition: at the top concentration. An outline of the steps: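 Readout is luminescence from an integrated firefly luciferase in P. falciparum. Red cells, 2% hematocrit and 0.05% parasitemia final, were cultured with compound through two parasite generations (96 hours) at 37 C, 5% CO2.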
Regarding `Cc1cccc(C)c1NC(=O)NC1=CCCN1C`, the “activity change, negative = inhibition” value was -17.3%.

As to `CCOC(=O)c1cnc(-n2nc(C)cc2C)nc1-n1nc(C)cc1C`, the “activity change, negative = inhibition” value is 26%.

Turning to `CCN(CC)c1ccc(S(=O)(=O)N2CCCCC2)cc1NC(=O)C1=COCCO1`, the Potency was 10.4 µM (active).

On to `COC(=O)C1=C(N)Oc2cc(C)oc(=O)c2C1c1cccnc1` (stereo unspecified), for which the “activity change, negative = inhibition” value is 28.8%.

As to `Cc1ccc(S(=O)(=O)N(Cc2ccccc2)c2ccccn2)cc1[N+](=O)[O-]`, the “activity change, negative = inhibition” value was -14.9%.

On to `O=C(c1ccc2c(c1)OCO2)N1CCN(C(=O)c2ccco2)CC1`, for which the “activity change, negative = inhibition” value is 29%.

Consider `COc1ccccc1C(=O)NC(=S)NC12CC3CC(CC(C3)C1)C2`, for which the “activity change, negative = inhibition” value is 53.4%.

On to `N/C(=N\OC(=O)/C=C/c1ccccc1)c1ccc(Br)cc1`, for which the “activity change, negative = inhibition” value is 4.24%.

`CC(OC(=O)CCC(=O)c1ccccc1)C(=O)Nc1ccc(F)cc1` (stereo unspecified): the “activity change, negative = inhibition” value is 4.68%.

Consider `COc1ccccc1CNC(=O)CCCn1c(=O)c2ccccc2n(CC(=O)NC2CCCC2)c1=O`, for which the Potency was 4.65 µM (active).

In the case of `CC(C)NC(=O)CCCn1c(=S)[nH]c2cc3c(cc2c1=O)OCO3`, the “activity change, negative = inhibition” value was 4.1%.

In the case of `COc1ccc(-c2cn[nH]c2-c2ccc(OC)cc2)cc1`, the “activity change, negative = inhibition” value is 3.34%.

Consider `CCN1CCN(CCNC(=O)c2ccc3c(c2)NC(=O)/C(=C\c2ccc(OC)c(OC)c2)S3)CC1`, for which the “activity change, negative = inhibition” value was -26.6%.

On to `CC(NC(=O)C1CCCN(S(=O)(=O)c2ccc(-n3cnnn3)cc2)C1)c1ccc(F)cc1` (stereo unspecified), for which the “activity change, negative = inhibition” value was -24.7%.

As to `O=C(c1ccccc1F)N1CCN(S(=O)(=O)c2ccc(Br)cc2)CC1`, the “activity change, negative = inhibition” value is -20%.

With `COCCCNC(=O)CN1C(=O)CSc2ccc(S(=O)(=O)N3CCOCC3)cc21`, the “activity change, negative = inhibition” value was 6.67%.

Consider `CCCNC(=O)N1CCC(c2ccc3c(c2)OCO3)CC1`, for which the “activity change, negative = inhibition” value was 29.2%.

Turning to `CN(C)N(C)C(=O)C(O)(c1ccccc1)c1ccccc1`, the “activity change, negative = inhibition” value was -3.89%.

For `O=C(O)/C=C/c1cn(-c2ccccc2)nc1-c1cccs1`, the “activity change, negative = inhibition” value is 54.1%.

With `Cc1ccc(NC(=O)[C@H](Cc2ccccc2)NC(=O)C2CCNCC2)cc1`, the “activity change, negative = inhibition” value is -1.68%.

As for `O=C1[C@@H]2C(Cc3ccc(O)cc3)NC3(C(=O)Nc4ccc(F)cc43)[C@@H]2C(=O)N1c1ccc(F)cc1` (stereo partly specified), the activity change, negative = inhibition was -3.79% [at 5.75 µM].

Turning to `CCN(CC)Cc1c(C(=O)OC)nnn1-c1nonc1N`, the “activity change, negative = inhibition” value was -0.231%.

`Oc1ccc(Cl)c2c1CCC2`: the “activity change, negative = inhibition” value is -18%.

In the case of `CC(C)C[C@@H](CO)N1CCN(Cc2ccc(O)cc2)CCC1=O`, the “activity change, negative = inhibition” value was 78.9%.

For `COc1ccc(-c2cc(C(=O)NCCCN3CCOCC3)no2)cc1`, the “activity change, negative = inhibition” value was 23.3%.

Consider `COc1ccc(CCN(C(=O)COc2ccccc2)c2nc(-c3ccccc3)cs2)cc1OC`, for which the Potency is 11.7 µM (active).

Regarding `COc1ccccc1CCNS(=O)(=O)c1cn(C)nc1C`, the “activity change, negative = inhibition” value was 90.8%.

As to `Oc1cccc(C2c3[nH]c4ccccc4c3CCN2Cc2cnn(-c3ccccc3)c2)c1` (stereo unspecified), the “activity change, negative = inhibition” value is 2.75%.

With `COc1ccc(NC(=O)/C(Cl)=C(/Cl)S(=O)Cc2ccc(C)cc2)cn1` (stereo unspecified), the “activity change, negative = inhibition” value is 0%.

Turning to `Cn1c(=O)c2c(nc(N3CCCCCC3)n2CC(O)COc2ccc(Cl)cc2)n(C)c1=O` (stereo unspecified), the “activity change, negative = inhibition” value is 45.3%.

Turning to `COc1ccc(S(=O)(=O)N2CCOCC2)cc1NC(=O)COc1ccccc1`, the “activity change, negative = inhibition” value is -0.938%.

As to `O=C(NNC(=O)C1CCCC1)c1ccc(F)cc1`, the “activity change, negative = inhibition” value is 9.74%.

In the case of `O=C(CN1CCN(Cc2ccccc2)CC1)NC(c1ccccc1)c1ccccc1`, the Potency is 14.7 µM (active).

As for `COc1ccc(-c2csc(Nc3ccccn3)n2)cc1`, the “activity change, negative = inhibition” value is 9.84%.

As to `CCCCn1c(SCC(=O)N2CCOCC2)nc2c1c(=O)n(C)c(=O)n2C`, the Potency was 11.7 µM (active).

`CCCOc1cccc(C(=O)Nc2ccccc2C(=O)N2CCN(C)CC2)c1`: the “activity change, negative = inhibition” value is -9.04%.

Consider `O=C(COC(=O)c1cccs1)Nc1ccccc1Cl`, for which the “activity change, negative = inhibition” value was 10.8%.

On to `O=C(COC(=O)Cc1ccc(F)cc1)Nc1cc(S(=O)(=O)N2CCOCC2)ccc1N1CCCC1`, for which the “activity change, negative = inhibition” value is -12.5%.

Take `O=C(NCCc1ccccc1)Oc1ccc(Cl)cc1`: the “activity change, negative = inhibition” value was 83.8%.

As for `COc1ccc(NS(=O)(=O)c2ccc(N3CCOCC3)c(NC(=O)c3ccccc3Br)c2)cc1`, the Potency was 9.28 µM (active).

For `COc1cc2c(cc1O)[C@H](Cc1ccc(Oc3cc(C[C@@H]4NCCc5cc(OC)c(O)cc54)ccc3O)cc1)NCC2`, the Potency was 0.415 µM (active).

Take `COc1cc(NC(=O)c2cncc(-c3ccc(C#N)cc3)c2)cc(C(=O)Nc2cccc(C(F)(F)F)c2)c1`: the Potency was 6.57 µM (active).

For the compound `Cc1ccc(S(=O)(=O)N2CCC3(CC2)OCCO3)c(C)c1`, the “activity change, negative = inhibition” value was 49%.

For the compound `COc1ccc(C(=O)NNc2cc(C)nc(NNC(=O)c3ccc(OC)cc3)n2)cc1`, the “activity change, negative = inhibition” value is -5.06%.

Consider `CCOc1cc(/C=N/Nc2cc(C)nc3ccc(C)cc23)ccc1O`, for which the “activity change, negative = inhibition” value was -21.3%.

On to `O=C(NCC1CCCO1)c1cc2c(s1)CCCC2` (stereo unspecified), for which the “activity change, negative = inhibition” value is 282%.

In the case of `COc1ccc(NC(=O)CN(C)C(=O)CNC(=O)C2CCCCC2)cc1`, the “activity change, negative = inhibition” value is 1.78%.

As for `CC(Oc1ccccc1)C(=O)Nc1oc(-c2ccco2)c(-c2ccco2)c1C#N` (stereo unspecified), the “activity change, negative = inhibition” value is -5.03%.

As for `CNC(=O)C1CC(=O)N(Cc2ccc3c(c2)OCO3)C(=Nc2ccc(F)cc2)S1` (stereo unspecified), the Potency is 6.57 µM (active).

Regarding `CC(=O)N1CCN(CC(C)(C)NS(=O)(=O)c2ccc(C)cc2)CC1`, the “activity change, negative = inhibition” value is -27.1%.

In the case of `COc1ccc(C2/C(=C(/O)c3ccc4c(c3)CC(C)O4)C(=O)C(=O)N2Cc2ccncc2)cc1` (stereo unspecified), the “activity change, negative = inhibition” value was 3.97%.

The values above are taken from PubChem BioAssay AID504834 (National Center for Advancing Translational Sciences (NCATS), 2011).
